The whole screen tested about 1,300 compounds, of which about 240 (18%) were called active. About 8% were inconclusive and are not listed. How the calls were made is not given here. Not all results are given here. Results with a measured potency or affinity are listed apart.

This test in a line: toxicity to human hepatoma HepG2 cells – cell-based, cherry-picked samples, cytotoxicity control, dose response (AID 1159577). To be noted: HepG2 cytotoxicity counterscreen, plate reader; series mostly up to 19.5 µM.
As to `O=C(c1ccccn1)N1CC(=O)N2[C@H](C1)[C@@H](c1ccc(C#CCc3ccccc3)cc1)[C@@H]2CO`, the molecule was classed as inactive.
The entry for `CCCN(C)C[C@@H]1Oc2cc(C#CC3CCCC3)ccc2S(=O)(=O)N([C@@H](C)CO)C[C@@H]1C` is “inactive”; for `COc1ccc2c3c(n(C)c2c1)[C@@H](CO)N(S(C)(=O)=O)CC31CCN(C(=O)CN(C)C)CC1` it is “inactive”; for `COc1ccc2c3c(n(C)c2c1)[C@H](CO)N(C(=O)Nc1ccc(F)cc1)CC31CCN(C)CC1` it is “inactive”.
On to `COc1ccc2c3c(n(C)c2c1)[C@@H](CO)N(C(=O)Nc1ccccc1F)CC31CCN(C)CC1`, for which the molecule was called inactive.
The entry for `COc1ccc2c3c(n(C)c2c1)[C@H](CO)N(C(=O)Nc1ccc(F)cc1)CC31CN(Cc2cccnc2)C1` is “inactive”; for `COc1ccc2c3c(n(C)c2c1)[C@@H](CO)N(C(=O)Nc1ccc(F)cc1)CC31CN(C(=O)c2ccccc2F)C1` it is “inactive”; for `COc1ccc2c3c(n(C)c2c1)[C@@H](CO)N(Cc1ccccc1)CC31CCN(S(=O)(=O)c2ccc(C)cc2)CC1` it is “inactive”.
As to `COc1ccc2c3c(n(C)c2c1)[C@H](CO)N(C(=O)Nc1ccc(F)cc1)CC31CN(C(=O)NC2CCCC2)C1`, the call was inactive.
On to `COc1ccc2c3c(n(C)c2c1)[C@@H](CO)N(C(=O)Nc1ccc(F)cc1)CC31CCN(Cc2cccnc2)CC1`, for which the molecule was classed as inactive.
Take `COc1ccc(-c2ccccc2[C@H]2[C@@H](C#N)N(C(=O)NC3CCCCC3)[C@H]2CO)cc1`: the result was inactive.
Take `C[C@H](CO)N1C[C@H](C)[C@H](CN(C)S(=O)(=O)c2ccc([N+](=O)[O-])cc2)OCc2ccccc2-c2c(n(C)c3ccccc23)C1=O`: the call was inactive.
The entry for `CCNC(=O)c1cc2c(c(-c3cccc(-c4ccccc4F)c3)n1)[C@@H](CCO)N(C(=O)CC1CC1)C2` is “inactive”; for `C[C@H]1CN([C@@H](C)CO)C(=O)c2c(c3ccccc3n2C)-c2ccccc2CO[C@H]1CN(C)S(=O)(=O)c1ccc(Cl)cc1` it is “inactive”.
Consider `C[C@@H](C(=O)N(C)C[C@@H]1OCc2ccccc2-c2c(n(C)c3ccccc23)C(=O)N([C@@H](C)CO)C[C@@H]1C)c1ccccc1`, for which the outcome was inactive.
To `COc1cccc(S(=O)(=O)N(C)C[C@@H]2Oc3ncc(C#Cc4ccc(C(F)(F)F)cc4)cc3C(=O)N([C@H](C)CO)C[C@@H]2C)c1` belongs “inactive”; to `C[C@H](CO)N1C[C@H](C)[C@@H](CN(C)S(=O)(=O)c2ccccc2)Oc2ccc(NC(=O)Cc3cn(C)c4ccccc34)cc2C1=O`, “inactive”; to `C[C@@H]1CN([C@H](C)CO)C(=O)c2cccc(NS(=O)(=O)c3ccccc3)c2O[C@H]1CN(C)Cc1ccc(Oc2ccccc2)cc1`, “inactive”.
The entry for `COc1cccc(NC(=O)N(C)C[C@H]2Oc3ncc(/C=C/c4ccccc4)cc3C(=O)N([C@@H](C)CO)C[C@@H]2C)c1` is “inactive”; for `COc1cccc(S(=O)(=O)N2CCC3(CC2)CN[C@@H](CO)c2[nH]c4cc(OC)ccc4c23)c1` it is “inactive”; for `COc1ccc(CN2C[C@H](C)[C@H](OC)CN(C)C(=O)c3cc(NC(=O)c4nc5ccccc5s4)ccc3OC[C@@H]2C)cc1` it is “inactive”.
With `C[C@@H]1CN([C@H](C)CO)C(=O)c2cccc(NC(=O)c3nc4ccccc4s3)c2O[C@H]1CN(C)C(=O)NC1CCCCC1`, the result was inactive.
Consider `C[C@@H]1CN([C@H](C)CO)C(=O)c2c(c3ccccc3n2C)-c2ccccc2CO[C@H]1CN(C)S(=O)(=O)c1ccsc1`, for which the molecule was called inactive.
For the molecule `CCCNC(=O)N1CC2(CCN(C(=O)CN(C)C)CC2)c2c(n(C)c3cc(OC)ccc23)[C@H]1CO`, the result was inactive.
On to `CCC(=O)N1CC2(CCN(Cc3ccc(Cl)cc3)CC2)c2c(n(C)c3cc(OC)ccc23)[C@@H]1CO`, for which the call was inactive.
The entry for `CC(C)(C)S(=O)N1Cc2cc(C(=O)N[C@@H]3CCN(Cc4ccccc4)C3)nc(-c3cccc(C#CCC4CCCC4)c3)c2[C@H]1CCO` (stereo partly drawn) is “inactive”; for `COc1ccc(C#Cc2ccc3c(c2)O[C@@H](CN(C)C(=O)Nc2cccc(OC)c2)[C@H](C)CN([C@@H](C)CO)S3(=O)=O)cc1` it is “inactive”.
As for `CO[C@@H]1CN(C)C(=O)c2cc(NC(=O)NC3CCCCC3)ccc2OC[C@@H](C)N(CCc2ccccc2)C[C@H]1C`, the molecule was called inactive.
Take `COc1ccc2c3c([nH]c2c1)[C@@H](CO)N(Cc1cccc(F)c1)CC31CCN(Cc2ccccn2)CC1`: the call was inactive.
On to `COc1ccc(C#Cc2ccc([C@H]3[C@@H](CO)N4CCCCN(C(=O)Nc5ccccc5F)C[C@@H]34)cc2)cc1`, for which the result was inactive.
Take `COc1ccc(C#Cc2ccc([C@@H]3[C@@H](CO)N4CCCCN(C(=O)Nc5ccccc5F)C[C@@H]34)cc2)cc1`: the molecule was called inactive.
Consider `N#C[C@@H]1[C@@H](c2ccccc2-c2ccccc2F)[C@H](CO)N1C(=O)C1CC1`, for which the molecule was called inactive.
To `COCc1cn([C@@H]2C[C@@H]3O[C@@H](CO)CC[C@@H]3O[C@@H]2CCc2ccc(-c3ccc(OC)cc3)cc2)nn1` belongs “inactive”; to `O=C(Nc1cccc(F)c1)N[C@@H]1CC[C@@H](CCNS(=O)(=O)c2cccc(Cl)c2)O[C@@H]1CO`, “inactive”.
In the case of `CC(C)NC(=O)N1[C@H](C#N)[C@H](c2ccccc2-c2ccc(F)cc2)[C@@H]1CO`, the molecule was classed as inactive.
The entry for `CC(C)NC(=O)N1[C@H](C#N)[C@H](c2ccc(-c3ccc(F)cc3)cc2)[C@@H]1CO` is “inactive”.
`CCCNC(=O)N1[C@H](C#N)[C@H](c2ccc(-c3cccc(OC)c3)cc2)[C@@H]1CO`: the molecule was called inactive.
For `COc1ccc(-c2ccccc2[C@H]2[C@@H](C#N)N(C(=O)NC(C)C)[C@H]2CO)cc1`, the call was inactive.
To `COc1ccc(-c2ccc([C@H]3[C@H](C#N)N(C(=O)c4cccc(F)c4)[C@H]3CO)cc2)cc1` belongs “inactive”; to `CC(C)NC(=O)N1[C@H](C#N)[C@H](c2ccc(C#CC3CCCC3)cc2)[C@@H]1CO`, “inactive”.
In the case of `C[C@H]1CN([C@@H](C)CO)C(=O)c2c(c3ccccc3n2C)-c2ccccc2CO[C@@H]1CN(C)S(=O)(=O)c1ccc(C(F)(F)F)cc1`, the call was inactive.
Regarding `C[C@H]1CN([C@@H](C)CO)C(=O)c2cc(NC(=O)Cc3cn(C)c4ccccc34)ccc2O[C@H]1CN(C)S(=O)(=O)c1ccccc1`, the molecule was called inactive.
Regarding `CO[C@H]1CN(C)C(=O)c2cc(NC(=O)c3ccc(F)cc3)ccc2OC[C@H](C)N(C(=O)c2ccc(F)cc2)C[C@H]1C`, the outcome was inactive.

These data come from PubChem BioAssay AID1159577 (Broad Institute, 2015).
